Laboratory results reported in PubChem BioAssay (NCI).
This is part of a sample that, as a whole, favours compounds with a hit. Of some 83,000 tested, about 20% had one in any assay.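 Percent growth is the endpoint: 0 to 100 indicates growth inhibition (40 means 60% inhibition), 0 means no net growth, and negative values indicate cell death.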 Activity calls are given as the source filed them. Rule for the calls: active = growth percent below 10; inactive = the rest.

Key:
Assay in all cases: NCI-60 one-dose screen, 48 h (100 = growth as untreated, 0 = no growth, -100 = all killed)
[1] = test system: SK-MEL-2 melanoma; details: 10 µM
[2] = test system: EKVX NSCLC; details: 10 µM unless noted
[3] = test system: SN12C renal; details: 10 µM unless noted
[4] = test system: UO-31 renal; details: 10 µM unless noted
[5] = test system: TK-10 renal; details: 10 µM unless noted
[6] = test system: ACHN renal; details: 10 µM unless noted
[7] = test system: A498 renal; details: 10 µM unless noted
[8] = test system: CCRF-CEM leukemia; details: 10 µM unless noted
[9] = test system: MOLT-4 leukemia; details: 10 µM unless noted

Measured: growth

CCN1CCN(c2cc(C)nc(N(CCCNc3ccnc4cc(Cl)ccc34)Cc3ccc4c(c3)OCO4)n2)CC1
inactive: [2] 42.3% | [3] 34.6% | [7] 27.8%
active: [1] -67.9% | [4] -81.9% | [5] -58.2% | [6] -0.628% | [8] -18.1% | [9] -15.9%

O=C(Cc1ccccc1)Nc1nnc(NC2CCN(c3nnc(NC(=O)Cc4ccccc4)s3)CC2)s1
inactive: [1] 122% | [2] 90.2% | [3] 86% | [4] 74.4% | [5] 110% | [6] 103% | [7] 43.8% | [8] 72.4% | [9] 91.3%

CC(C)=CCc1cc2c(cc1O)C1=C(C(=O)C3=C(C1=O)S(=O)(=O)CCN3)C(C=C(C)C)O2 (stereo not drawn)
active: [1] -53.9% | [2] -26.1% | [3] -36.7% | [4] -2.94% | [5] 7.58% | [6] -22.1% | [7] -70% | [8] 1.85% | [9] -38.2%

COC(=O)[C@@H](C)CNS(=O)(=O)N(c1cc(C(F)(F)F)cc(C(F)(F)F)c1)C1CCN(Cc2ccc(F)cc2)CC1
inactive: [1] 81.7% | [2] 74.6% | [3] 36.8% | [4] 44% | [5] 89% | [6] 86.4% | [7] 66% | [8] 56.6% | [9] 58.2%

CC(=Nc1ccccc1)C1=C(O)C(Cc2ccc(O)cc2)NC1=O (stereo not drawn)
active: [7] -25.6% | [9] -3.04%
inactive: [1] 42.2% | [2] 20.4% | [3] 43.5% | [4] 42.3% | [5] 68.2% | [6] 33.2%

CC(C)OP(=O)(CCC(=O)c1c[nH]c2ccccc12)OC(C)C
inactive: [1] 98.9% | [2] 96.5% | [3] 103% | [4] 82.9% | [5] 97.8% | [6] 101% | [7] 104% | [8] 75.7% | [9] 93.3%

COc1ccc(-c2nocc2-c2cc(OC)c(OC)c(OC)c2)cc1
inactive: [1] 41.5% | [2] 54.2% | [3] 50% | [4] 36.3% | [5] 67.3% | [6] 39.6% | [8] 22.7% | [9] 20.4%

Cc1cc(N2CCCC2)nc(N(CCCNc2ccnc3cc(Cl)ccc23)Cc2ccc3c(c2)OCO3)n1
active: [1] -50.7% | [4] -24.5% | [5] -12.6% | [6] -10.7% | [8] 1% | [9] -15.4%
inactive: [2] 35.9% | [3] 29.3% | [7] 13.6%

CN1CCN(Cc2ccc(NC(=O)c3[nH]ncc3Nc3ncnc4sc5c(c34)CCCC5)cc2)CC1
active: [1] -53.7% | [2] -71.2% | [3] -44.2% | [4] -82.9% | [5] -96.6% | [6] -100% | [7] -60.5% | [8] -16.2% | [9] -62.5%

COc1cnc2c(c1)C(=O)c1c-2n(CCCNC2=NCCS2)c(=O)c2cc(Cl)ccc12
inactive: [1] 90.5%
active: [2] -35.8% | [3] -49.4% | [4] -80.6% | [5] -17.7% | [6] -91.8% | [7] -13% | [8] -23% | [9] -41.5%

CCc1ccc(/C=C/c2ccc(O)c3ncccc23)[n+](C)c1
inactive: [1] 78.4% | [2] 47% | [3] 31.4% | [4] 27.1% | [5] 85.5% | [6] 89.3% | [7] 29.6%
active: [9] 7.81%

CCCCN1CCCC[C@@H]1C(=O)N[C@H](C(=O)N(C)[C@H](CCc1nc(C(=O)N[C@@H](Cc2ccccc2)C[C@H](C)C(=O)OC)cs1)C(C)C)C(C)C
inactive: [1] 68.1% | [2] 65.8% | [3] 82.2% | [4] 52.3% | [5] 102% | [6] 59.7% | [7] 61.2% | [8] 38.8% | [9] 35.2%

CCN1CCN(c2nc(C)cc(N(CCCNc3ccnc4cc(Cl)ccc34)Cc3ccc4c(c3)OCO4)n2)CC1
active: [1] -60.1% | [4] -86.8% | [5] -70.7% | [6] -25% | [7] -27.7% | [8] -13.5% | [9] -14.1%
inactive: [2] 35.8% | [3] 30.1%

Cc1ccc(NC(=O)NC(=O)CSc2nc3ccccc3nc2C)cc1
inactive: [1] 68.3% | [2] 59.6% | [3] 73.7% | [4] 64.5% | [5] 82.3% | [6] 75.6% | [7] 69.2% | [8] 58.9% | [9] 74.3%

COc1cc(OC)c(C(=O)/C=C/c2cc3c(cc2OCc2ccccc2)OC(C)(C)CC3)cc1CC=C(C)C
inactive: [1] 82.3% | [2] 61.1% | [3] 47.6% | [4] 51.4% | [5] 81.7% | [6] 68.2% | [7] 98.9%
active: [9] -0.0389%

COC(=O)CCCNc1c(-c2c(O)c(O)cc3c(O)c(-c4c(C)cc5c(-c6nc7ccccn7c6NCCCC(=O)OC)c(O)c(O)cc5c4O)c(C)cc23)nc2ccccn12
inactive: [1] 60.1% | [2] 61.8% | [3] 21.7% | [4] 57.8% | [5] 64.4% | [6] 78.7% | [7] 32.1% | [8] 27.4% | [9] 15.7%

Oc1ccc(/C=N/Nc2nnc(N/N=C/c3ccc(O)cc3O)c3ccccc23)c(O)c1
inactive: [5] 10.5%
active: [1] -58% | [2] -18.4% | [3] -28% | [4] 0% | [6] -3.24% | [7] -61.1% | [8] -51.4% | [9] -26.9%

Cc1cc(N(CCNc2ccnc3cc(Cl)ccc23)Cc2cccs2)nc(Cl)n1
active: [1] -58.2% | [3] -15.9% | [4] -79.4% | [5] -93% | [6] -88% | [7] -6.31% | [8] -2.45% | [9] -38.2%
inactive: [2] 33.9%

O=C(c1ccccc1)C(c1ccccc1)N1CCOCC1 (stereo not drawn)
inactive: [1] 91.1% | [2] 99% | [3] 101% | [4] 86.9% | [5] 90% | [6] 106% | [7] 111% | [8] 91.2% | [9] 94.3%

c1cc[n+](Cc2c3ccccc3cc3c2ccc2ccccc23)cc1
inactive: [1] 25% | [2] 58.3% | [4] 81.9% | [5] 78.1% | [6] 103% | [7] 80.2% | [8] 55.5% | [9] 25.6%
active: [3] 0.929%

C=C1C[C@H](O)[C@H](Br)C(C)(C)[C@@]12CCC(C)=C(Cl)C2
inactive: [2] 13.5% | [3] 22.6% | [4] 37.1% | [5] 31% | [6] 24.2% | [8] 21.6%
active: [1] 6.3% | [9] -8.16%

CCN(CC)C(=O)C[N+](C)(C)CCOC(c1ccccc1)c1ccccc1
inactive: [1] 103% | [2] 100% | [3] 106% | [4] 93.4% | [5] 98.2% | [6] 111% | [7] 114% | [8] 112% | [9] 103%

N#CC(C#N)=NO
inactive: [1] 100% | [2] 92.4% | [3] 106% | [4] 98.6% | [5] 93.9% | [6] 98.4% | [7] 102% | [8] 87% | [9] 99.8%

C=CC[n+]1c(/C=C2\Sc3ccccc3N2C)sc(-c2ccccc2)c1-c1ccccc1
active: [1] -15.5% | [3] 8.01% | [4] 6.58% | [5] -6.28% | [6] 8.86% | [7] 7.29% | [9] -4.71%
inactive: [2] 16.5% | [8] 23.2%

COC(=O)[C@]12CC[C@@H](C)[C@H](C)[C@@H]1C1=CC[C@@H]3[C@@]4(C)C(c5cnco5)=C[C@@](C)(CO)C4=CC[C@@]3(C)[C@]1(C)CC2
inactive: [1] 42.3% | [2] 41.2% | [3] 55.9% | [4] 44.1% | [5] 69.6% | [6] 25.4% | [8] 35.5% | [9] 10.1%

COc1ccc2nc3cc(Cl)ccc3c(Nc3ccc(N(C)C)cc3)c2c1
inactive: [1] 96.8% | [2] 92.9% | [3] 91.1% | [4] 84% | [5] 128% | [6] 100% | [7] 94.6%
active: [9] 0.475%

CCN1CCN(c2nc(C)cc(N(CCNc3ccnc4cc(Cl)ccc34)Cc3ccc4c(c3)OCO4)n2)CC1
active: [1] -55.8% | [4] -41.7% | [5] -47.1% | [6] -17.2% | [8] -1.37% | [9] -3.96%
inactive: [2] 68.2% | [3] 59.3% | [7] 53.2%

CCc1ccc(C2=C(O)C(=O)C(c3ccc(CC)cc3)=C(O)C2=O)cc1
active: [1] -44.4% | [2] -15% | [3] -6.25% | [4] 0.57% | [5] 5.31% | [6] -9.41% | [7] -31% | [9] -6.88%

Cc1sc2c(c1C)c(=O)nc1c(-c3nc4ccccc4s3)n[nH]n12
inactive: [1] 95.2% | [2] 81.9% | [3] 96.7% | [4] 73.7% | [5] 140% | [6] 101% | [7] 101% | [8] 89.2% | [9] 94.5%
